Measurements from PubChem BioAssay (Tox21).
Where “and” joins values, the source holds several entries; their conditions need not be identical. Equal values may be shown once. Unmarked numbers belong to inactive results. Inconclusive results are not listed. Entries that show only a call come without a potency. Calls of active or inactive are those of the source. Unless noted, calls come from the whole dose curve; as a rule, active = well fitted curve in the direction sought with a large enough effect in the repeat runs; inconclusive = weak or mixed curves; inactive = no such curve, though single readings can be large; an effect the other way counts as inactive or inconclusive.

Key:
[1] = qHTS assay to identify small molecule agonists of the progesterone receptor (PR) signaling pathway - cell viability counter screen (AID 1346799; calls by dose curve; note: nearly all actives have a fitted effect of over 45% in size; note: potency is the fitted concentration of half-maximal effect)
Summary of the method: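 Viability was scored by ATP luminescence (CellTiter-Glo, 30 min, room temperature) in the same wells used for the reporter readout, after 16 hr compound exposure of PR-UAS-bla HEK293T cells.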

[2] = qHTS assay to identify small molecule antagonists of the TGF-beta/Smad signaling pathway - cell viability counter screen (AID 1346824); note: nearly all actives have a fitted effect of over 50% in size
Summary of the method: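 SBE-bla HEK 293T cells were plated overnight at 37 C, then given compounds in DMSO plus TGF-beta1 (added as 0.25 ng/mL solution) for 5 hr. After the bla read, CellTiter-Glo was added to the same wells and luminescence read after 30 min at room temperature.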

[3] = qHTS assay to identify small molecule agonists of the TGF-beta/Smad signaling pathway - cell viability counter screen (AID 1346829); note: top concentration of the series differs between compounds; nearly all actives have a fitted effect of over 45% in size
Summary of the method: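 Compound-treated SBE-bla HEK 293T cells (5 hr, 37 C) were assessed for viability with CellTiter-Glo in parallel with the reporter read.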

[4] = qHTS assay to identify small molecule agonists of the TGF-beta/Smad signaling pathway (AID 1346859; active = well fitted activation curve with a large enough effect in the signal ratio in the repeat runs, not every such curve was filed as active; the % refers to the signal ratio; note: series mostly up to about 77 µM)
Summary of the method: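 Dual-wavelength fluorescence (460/530 nm emission) quantified beta-lactamase expression under the Smad binding element in HEK 293T cells following 5 hr compound treatment at 37 C.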

[5] = biological target: Thyrotropin-releasing hormone receptor (Homo sapiens) (UniProt P34981); assay: qHTS assay to identify small molecule antagonists of the thyrotropin-releasing hormone receptor (TRHR) signaling pathway (AID 1346877; active = well fitted inhibition curve with a large enough effect in the repeat runs, not every such curve was filed as active; note: series mostly up to about 51 µM)
Summary of the method: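 Overnight-plated (18 h, 37 °C) HEK293 cells expressing TRHR were dye-loaded 2 h, treated with compound, then stimulated with TRH at 1 nM final. Fluorescence intensity was captured every second for 3 min.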

[6] = biological target: Thyrotropin-releasing hormone receptor (Homo sapiens) (UniProt P34981); assay: qHTS assay to identify small molecule agonists of the thyrotropin-releasing hormone receptor (TRHR) signaling pathway (AID 1346891; calls by dose curve;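 note: HEK293 cells expressing TRHR with calcium dye readout; series mostly up to about 58 µM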)
Summary of the method: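 Kinetic fluorescence (3 min, 1 s intervals) reported intracellular calcium after compound transfer onto TRHR-Hek293 cells pre-loaded with dye for 2 h at 37 °C.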

[7] = Human pregnane X receptor (PXR) small molecule agonists, qHTS cell viability counter screen (AID 1346977); note: nearly all actives have a fitted effect of over 50% in size; note: potency is the fitted concentration of half-maximal effect
Summary of the method: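 HepG2 cells stably carrying the PXR-Luc reporter are cultured with 5% charcoal-stripped FBS and treated with compounds for 24hr. CellTiter-Fluor is added at 23hr and fluorescence is read after 1hr.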

[8] = Caspase-3/7 induction in HepG2 cells by small molecules, qHTS assay (AID 1346978); note: nearly all actives have a fitted effect of over 15% in size; note: potency is the fitted concentration of half-maximal effect
Summary of the method: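 Wild-type HepG2 cells (2,000/well) were settled 5 h at 37 C, 5% CO2, then exposed to compounds in DMSO for 17 h. Caspase-3/7 activity was read by luminescence 30 min after adding Caspase-Glo 3/7 reagent at room temperature.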

[9] = Caspase-3/7 induction in CHO-K1 cells by small molecules, qHTS assay (AID 1346980); note: nearly all actives have a fitted effect of over 15% in size
Summary of the method: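 Wild-type cells were seeded at 1,500 per well and settled 5 hr at 37 C, 5% CO2, then exposed to DMSO-dissolved compounds for 17 hr. Caspase-Glo 3/7 reagent was added, and luminescence was read after 30min at room temperature.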

[10] = Caspase-3/7 induction in HepG2 cells by small molecules, qHTS cell viability counter screen (AID 1346981); note: nearly all actives have a fitted effect of over 30% in size; note: potency is the fitted concentration of half-maximal effect; for activity change, negative = cytotoxicity: series mostly up to about 92 µM
Summary of the method: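 Treatment of HepG2 cells with DMSO-delivered compounds ran 16 hr at 37 C following a 5-hr pre-incubation of 2,000 cells/well. CellTiter-Fluor fluorescence, read after 1 hr, served as the viability measure in a qHTS format.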

[11] = biological target: Nuclear receptor subfamily 1 group I member 2 (Homo sapiens) (UniProt O75469); assay: Human pregnane X receptor (PXR) small molecule agonists, qHTS assay (AID 1346982); note: nearly all actives have a fitted effect of over 35% in size; note: potency is the fitted concentration of half-maximal effect
Summary of the method: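 Stable HepG2 line reporting PXR-mediated CYP3A4 expression via luciferase. Treatment: 24 hr with compounds in DMSO at 37 C. Detection: ONE-Glo luminescence.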

[12] = biological target: Cytochrome P450 2D6 (Homo sapiens) (UniProt P10635); assay: Cytochrome P450 Family 2 Subfamily D Member 6 (CYP2D6) small molecule antagonists: luciferase reporter qHTS assay (AID 1671196); note: nearly all actives have a fitted effect of over 50% in size; note: potency is the fitted concentration of half-maximal effect; for activity change, negative = inhibition: series mostly up to about 120 µM
Summary of the method: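 Chemicals tested for interference with CYP2D6 activity; proluciferin substrate, NADPH regeneration, 1 h at room temperature, luminescent detection.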

[13] = biological target: Cytochrome P450 2C19 (Homo sapiens) (UniProt P33261); assay: Cytochrome P450 Family 2 Subfamily C Member 19 (CYP2C19) small molecule antagonists: luciferase reporter qHTS assay (AID 1671197); note: nearly all actives have a fitted effect of over 65% in size; note: potency is the fitted concentration of half-maximal effect; for activity change, negative = inhibition: series mostly up to about 120 µM
Summary of the method: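 P450-Glo CYP2C19 screening system; proluciferin substrate; DMSO compound stocks; 10 min RT preincubation; NADPH regeneration, 1 h at 37C; luciferin detection reagent, 20 min RT; luminescence as RLU.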

[14] = biological target: Cytochrome P450 2C9 (Homo sapiens) (UniProt P11712); assay: Cytochrome P450 Family 2 Subfamily C Member 9 (CYP2C9) small molecule antagonists: luciferase reporter qHTS assay (AID 1671198); note: nearly all actives have a fitted effect of over 50% in size; note: potency is the fitted concentration of half-maximal effect; for activity change, negative = inhibition: series mostly up to about 120 µM
Summary of the method: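 CYP2C9 activity was measured with a P450-Glo proluciferin substrate. Enzyme–substrate mix was held with compound for 10 min at room temperature, then NADPH regeneration solution was added for 1 h at 37C. Luciferin product was read as luminescence.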

[15] = biological target: Cytochrome P450 1A2 (Homo sapiens) (UniProt P05177); assay: Cytochrome P450 Family 1 Subfamily A Member 2 (CYP1A2) small molecule antagonists: luciferase reporter qHTS assay (AID 1671199); note: nearly all actives have a fitted effect of over 50% in size; note: potency is the fitted concentration of half-maximal effect; for activity change, negative = inhibition: series mostly up to about 120 µM
Summary of the method: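 Read-out is luminescence from luciferin detection reagent (20 min) proportional to CYP1A2 activity; compounds in DMSO preincubated 10 min with enzyme and proluciferin substrate, then NADPH regeneration solution, 1 h, room temperature.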

[16] = Caspase-3/7 induction in CHO-K1 cells by small molecules, qHTS cell viability counter screen (AID 1346979); note: nearly all actives have a fitted effect of over 35% in size; note: potency is the fitted concentration of half-maximal effect
Summary of the method: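 Seeding: 1,500 CHO-K1 cells/well. Rest: 5hr, 37C. Treatment: compounds in DMSO, 16hr. Read: CellTiter-Fluor, 1hr, fluorescence.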

Sequence of Cytochrome P450 1A2 (Homo sapiens) (P05177 whole entry, looked up): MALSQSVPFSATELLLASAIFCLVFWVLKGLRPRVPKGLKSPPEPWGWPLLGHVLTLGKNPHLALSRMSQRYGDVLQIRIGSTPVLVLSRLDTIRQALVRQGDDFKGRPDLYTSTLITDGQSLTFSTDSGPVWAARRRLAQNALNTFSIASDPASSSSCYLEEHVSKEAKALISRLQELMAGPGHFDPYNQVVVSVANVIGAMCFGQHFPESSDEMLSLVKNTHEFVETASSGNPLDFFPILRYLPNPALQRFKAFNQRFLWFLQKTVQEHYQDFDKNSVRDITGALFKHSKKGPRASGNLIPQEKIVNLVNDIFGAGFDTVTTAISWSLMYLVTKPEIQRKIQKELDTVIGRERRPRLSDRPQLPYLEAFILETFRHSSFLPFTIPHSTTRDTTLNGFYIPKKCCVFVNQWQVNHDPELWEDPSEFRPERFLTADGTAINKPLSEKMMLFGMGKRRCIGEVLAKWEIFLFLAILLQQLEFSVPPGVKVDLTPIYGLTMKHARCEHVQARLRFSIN
Sequence of Cytochrome P450 2C19 (Homo sapiens) (P33261 whole entry, looked up): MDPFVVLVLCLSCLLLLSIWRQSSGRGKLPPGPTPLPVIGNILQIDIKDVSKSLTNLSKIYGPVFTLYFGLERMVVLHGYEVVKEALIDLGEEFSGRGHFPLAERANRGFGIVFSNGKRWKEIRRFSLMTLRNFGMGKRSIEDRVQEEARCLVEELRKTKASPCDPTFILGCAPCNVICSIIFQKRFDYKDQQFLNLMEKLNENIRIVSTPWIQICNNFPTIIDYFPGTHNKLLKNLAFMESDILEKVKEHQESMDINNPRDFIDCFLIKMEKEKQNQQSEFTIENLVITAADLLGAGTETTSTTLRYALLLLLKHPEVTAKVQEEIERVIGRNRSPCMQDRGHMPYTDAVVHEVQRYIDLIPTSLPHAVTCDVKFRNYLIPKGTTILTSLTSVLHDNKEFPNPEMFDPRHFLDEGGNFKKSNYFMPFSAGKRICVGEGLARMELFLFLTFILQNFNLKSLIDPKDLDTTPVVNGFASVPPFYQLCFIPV
Sequence of Cytochrome P450 2C9 (Homo sapiens) (P11712 whole entry, looked up): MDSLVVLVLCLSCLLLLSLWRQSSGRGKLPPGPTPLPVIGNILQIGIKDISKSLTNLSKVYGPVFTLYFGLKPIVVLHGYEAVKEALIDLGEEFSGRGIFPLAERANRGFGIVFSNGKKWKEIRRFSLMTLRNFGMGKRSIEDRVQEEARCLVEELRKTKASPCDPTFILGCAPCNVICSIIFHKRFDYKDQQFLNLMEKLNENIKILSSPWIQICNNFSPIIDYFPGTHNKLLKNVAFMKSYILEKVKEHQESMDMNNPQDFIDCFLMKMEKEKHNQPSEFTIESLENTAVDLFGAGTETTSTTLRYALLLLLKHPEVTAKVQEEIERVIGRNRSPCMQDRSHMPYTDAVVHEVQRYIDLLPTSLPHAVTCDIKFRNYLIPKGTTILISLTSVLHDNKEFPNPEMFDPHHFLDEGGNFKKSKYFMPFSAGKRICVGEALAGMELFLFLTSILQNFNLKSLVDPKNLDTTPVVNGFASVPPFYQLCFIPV
Sequence of Cytochrome P450 2D6 (Homo sapiens) (P10635 whole entry, looked up): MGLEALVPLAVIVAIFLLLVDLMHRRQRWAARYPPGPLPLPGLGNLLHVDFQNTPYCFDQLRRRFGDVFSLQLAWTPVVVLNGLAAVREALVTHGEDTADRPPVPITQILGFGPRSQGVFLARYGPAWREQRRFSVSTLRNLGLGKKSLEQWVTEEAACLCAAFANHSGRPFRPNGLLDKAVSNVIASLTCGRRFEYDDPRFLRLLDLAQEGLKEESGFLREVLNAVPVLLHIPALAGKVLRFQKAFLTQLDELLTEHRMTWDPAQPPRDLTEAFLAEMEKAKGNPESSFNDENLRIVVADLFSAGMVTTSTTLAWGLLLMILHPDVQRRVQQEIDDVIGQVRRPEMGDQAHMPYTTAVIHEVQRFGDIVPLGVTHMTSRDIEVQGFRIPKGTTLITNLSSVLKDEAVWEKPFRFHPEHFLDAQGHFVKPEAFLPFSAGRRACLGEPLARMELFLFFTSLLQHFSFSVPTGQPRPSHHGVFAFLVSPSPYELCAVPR
Sequence of Nuclear receptor subfamily 1 group I member 2 (Homo sapiens) (O75469 whole entry, looked up): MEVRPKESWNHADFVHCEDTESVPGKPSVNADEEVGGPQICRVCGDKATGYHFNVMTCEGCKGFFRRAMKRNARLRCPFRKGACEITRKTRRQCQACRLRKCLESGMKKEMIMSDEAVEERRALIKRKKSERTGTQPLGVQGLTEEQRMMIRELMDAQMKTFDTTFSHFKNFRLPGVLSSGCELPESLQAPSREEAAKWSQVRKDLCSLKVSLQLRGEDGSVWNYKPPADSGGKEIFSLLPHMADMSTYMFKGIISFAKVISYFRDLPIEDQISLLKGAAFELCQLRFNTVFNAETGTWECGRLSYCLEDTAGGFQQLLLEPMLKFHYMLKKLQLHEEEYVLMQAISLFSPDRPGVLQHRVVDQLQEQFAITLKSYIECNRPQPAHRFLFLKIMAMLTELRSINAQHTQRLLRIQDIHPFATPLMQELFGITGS
Sequence of Thyrotropin-releasing hormone receptor (Homo sapiens) (P34981 whole entry, looked up): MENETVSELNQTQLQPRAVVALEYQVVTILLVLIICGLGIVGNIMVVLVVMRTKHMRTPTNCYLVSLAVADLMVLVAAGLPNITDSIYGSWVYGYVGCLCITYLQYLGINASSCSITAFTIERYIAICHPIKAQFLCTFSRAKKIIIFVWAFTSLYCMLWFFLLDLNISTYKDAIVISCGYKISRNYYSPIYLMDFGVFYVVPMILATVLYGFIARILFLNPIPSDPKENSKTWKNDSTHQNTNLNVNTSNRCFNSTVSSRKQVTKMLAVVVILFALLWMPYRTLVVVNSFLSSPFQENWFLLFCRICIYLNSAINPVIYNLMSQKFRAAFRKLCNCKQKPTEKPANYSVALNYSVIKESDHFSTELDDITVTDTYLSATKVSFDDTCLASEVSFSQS

CC(C)c1ccc(O)c(C(C)C)c1
Potency [1]: inactive | Potency [2]: inactive | Potency [3]: inactive | Potency [4]: inactive | Potency [5]: inactive | Potency [6]: inactive | Potency [7]: inactive | Potency [8]: 61.1 µM (active) | Potency [9]: inactive | Potency [10]: inactive | Potency [11]: inactive | Potency [12]: inactive | Potency [13]: 7.1 µM (active) | Potency [14]: 35.6 µM (active) | Potency [15]: 31.7 µM (active)

O=C1Nc2ccc(Cl)cc2[C@@](C#CC2CC2)(C(F)(F)F)O1
Potency [1]: inactive | Potency [3]: inactive | Potency [4]: inactive | Potency [5]: inactive | Potency [6]: inactive | Potency [16]: 21.1 µM (active) | Potency [9]: inactive | Potency [12]: inactive | Potency [13]: 11 µM (active) | Potency [14]: 15.5 µM (active) | Potency [15]: 17.4 µM (active)

CCCCCCCCCCOCC(O)CN (centres undefined)
Potency [1]: 29.8 µM (active) | Potency [2]: inactive | Potency [4]: inactive | Potency [5]: inactive | Potency [6]: inactive | Potency [8]: 29.8 µM (active) | Potency [16]: 33.5 µM (active) | Potency [11]: inactive | Potency [12]: 6.92 µM (active) | Potency [13]: 6.92 µM (active) | Potency [14]: 13.8 µM (active) | Potency [15]: 2.88 µM (active)

CC(C)c1ccccc1N
Potency [1]: inactive | Potency [2]: inactive | Potency [4]: inactive | Potency [5]: inactive | Potency [6]: inactive | Potency [7]: inactive | Potency [16]: inactive | Potency [9]: inactive | Potency [10]: inactive | Potency [11]: 61.1 µM (active) | Potency [12]: inactive | Potency [15]: inactive

C[Si](C)O[Si](C)C
Potency [1]: inactive | Potency [2]: inactive | Potency [3]: inactive | Potency [4]: inactive | Potency [8]: inactive | Potency [16]: inactive | Potency [9]: inactive | Potency [10]: inactive | Potency [11]: inactive | Potency [12]: inactive | Potency [13]: inactive | Potency [15]: inactive

CCCCCCCCCCc1ccccc1
Potency [1]: inactive | Potency [2]: inactive | Potency [3]: inactive | Potency [4]: inactive | Potency [5]: inactive | Potency [6]: inactive | Potency [7]: inactive | Potency [8]: inactive | Potency [16]: inactive | Potency [9]: inactive | Potency [11]: inactive | Potency [12]: inactive | Potency [13]: inactive | Potency [14]: inactive

COc1ccc(C#N)cc1
Potency [1]: inactive | Potency [2]: inactive | Potency [3]: inactive | Potency [4]: inactive | Potency [5]: inactive | Potency [6]: inactive | Potency [8]: inactive | Potency [16]: inactive | Potency [9]: inactive | Potency [10]: inactive | Potency [11]: inactive | Potency [12]: inactive | Potency [13]: inactive | Potency [14]: inactive

CCCCC(CC)COC(=O)c1ccc(O)cc1 (centres undefined)
Potency [1]: inactive | Potency [3]: inactive | Potency [4]: inactive | Potency [5]: inactive | Potency [6]: inactive | Potency [8]: inactive | Potency [16]: 54.3 µM (active) and 61.1 µM (active) | Potency [9]: inactive | Potency [11]: 24.2 µM (active) and 68.6 µM (active) | Potency [12]: 79.4 µM (active) and 22.4 µM (active) | Potency [13]: 11.2 µM (active) and 17.8 µM (active) | Potency [15]: 31.6 µM (active) and 35.6 µM (active)

c1cc(OCC2CO2)cc(OCC2CO2)c1 (centres undefined)
Potency [1]: 60.6 µM (active) | Potency [2]: inactive | Potency [3]: inactive | Potency [5]: inactive | Potency [6]: inactive | Potency [7]: 60.6 µM (active) | Potency [16]: 60.6 µM (active) | Potency [9]: inactive | Potency [10]: 60.6 µM (active) | Potency [11]: 21.5 µM (active) | Potency [14]: 39.6 µM (active)

Cc1ccc(O)cn1
Potency [1]: inactive | Potency [2]: inactive | Potency [4]: inactive | Potency [5]: inactive | Potency [7]: inactive | Potency [8]: inactive | Potency [16]: inactive | Potency [9]: inactive | Potency [10]: inactive | Potency [11]: inactive | Potency [13]: inactive | Potency [14]: inactive | Potency [15]: inactive

COc1cc(C(C)C)c2c(c1)S(=O)(=O)N(COc1cc(=O)n3cccc(OCCN4CCCCC4)c3n1)C2=O
activity change, negative = cytotoxicity [1]: 20.1% [at 19 µM] | viability change, negative = cytotoxic [2]: 14.4% [at 15.8 µM] | activity change, negative = cytotoxicity [3]: 15.8% [at 15.8 µM] | activation [4]: -2.24% [at 15.8 µM] | activity, negative = inhibition [5]: 0.273% [at 10.5 µM] | activation [6]: -1.34% [at 11.8 µM] | caspase-3/7 activation [9]: -0.224% [at 19 µM] | Potency [11]: 13 µM (active) | activity change, negative = inhibition [15]: -18.4% [at 23.6 µM]

COc1cccc(O)c1
Potency [1]: inactive | Potency [2]: inactive | Potency [3]: inactive | Potency [4]: inactive | Potency [5]: inactive | Potency [6]: inactive | Potency [7]: inactive | Potency [8]: inactive | Potency [16]: inactive | Potency [9]: inactive | Potency [11]: inactive | Potency [12]: inactive | Potency [14]: inactive

O=S(=O)(O)CCCN1CCOCC1
Potency [1]: inactive | Potency [2]: inactive | Potency [3]: inactive | Potency [4]: inactive | Potency [5]: inactive | Potency [6]: inactive | Potency [7]: inactive | Potency [8]: inactive | Potency [16]: inactive | Potency [9]: inactive | Potency [10]: inactive | Potency [11]: inactive | Potency [12]: inactive | Potency [13]: inactive | Potency [15]: inactive

O=C[C@H](O)[C@H](O)[C@H](O)CO
Potency [1]: inactive | Potency [2]: inactive | Potency [3]: inactive | Potency [4]: inactive | Potency [5]: inactive | Potency [6]: inactive | Potency [7]: inactive | Potency [8]: inactive | Potency [16]: inactive | Potency [9]: inactive | Potency [10]: inactive | Potency [11]: inactive | Potency [12]: inactive | Potency [13]: inactive | Potency [14]: inactive | Potency [15]: inactive
